Inconclusive results are not listed. Activity calls are given as the source filed them. The calls were made as follows, unless noted: active = hit-call score of the fitted dose curve at least 0.9, where 1 is the maximum; inactive = score below 0.9.
Tests used:
[1] = molecular target: Glucocorticoid receptor (Homo sapiens) (UniProt P04150); assay: ATG_GR_TRANS: Attagene TRANS-FACTORIAL HepG2 Assay for human Glucocorticoid Receptor (GR) (AID 2282978; active = hit-call score of the fitted dose curve at least 0.9, where 1 is the maximum;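 also: activators score as hits since higher reporter transcript over DMSO is fitted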); conditions: HepG2 Attagene TRANS GR reporter, mRNA transcription
Outline: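 HepG2 transient transfection, multiple reporter units, GAL4-UAS under NR-GAL4 chimera control. 24 h treatment. Reporter mRNA by RT-PCR/CE fluorescence, DMSO as negative control.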

[2] = molecular target: Bile acid receptor (Homo sapiens) (UniProt Q96RI1); assay: ATG_FXR_TRANS: Attagene TRANS-FACTORIAL HepG2 Assay for Farnesoid X Receptor (FXR) (AID 2282979; active = hit-call score of the fitted dose curve at least 0.9, where 1 is the maximum;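 also: hits raise reporter mRNA above DMSO so AC50 marks FXR activation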); conditions: HepG2 Attagene TRANS FXR-GAL4 reporter transcription
Outline: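 HepG2 cells transiently transfected with reporter constructs in which a chimeric FXR-GAL4 protein drives a GAL4-UAS reporter; 24 h compound exposure. Reporter mRNA measured by RT-PCR, FAM labelling, HpaI digestion and capillary electrophoresis; gain-of-signal versus DMSO.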

[3] = molecular target: Oxysterols receptor LXR-alpha (Homo sapiens) (UniProt Q13133); assay: ATG_LXRa_TRANS: Attagene TRANS-FACTORIAL HepG2 Assay for human Liver X Receptor alpha (LXRa) (AID 2282980; active = hit-call score of the fitted dose curve at least 0.9, where 1 is the maximum); conditions: HepG2 Attagene TRANS reporter, LXRa transactivation
Outline: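 HepG2 cells were transiently transfected with multiplexed reporter units driven by chimeric LXRa–GAL4 fusion proteins, then dosed for 24 h. Reporter mRNA was quantified by RT-PCR, fluorescent labelling and capillary electrophoresis; gain of signal fitted against DMSO baseline.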

[4] = molecular target: Oxysterols receptor LXR-beta (Homo sapiens) (UniProt P55055); assay: ATG_LXRb_TRANS: Attagene TRANS-FACTORIAL HepG2 Assay for human Liver X Receptor beta (LXRb) (AID 2282981; active = hit-call score of the fitted dose curve at least 0.9, where 1 is the maximum); conditions: HepG2 Attagene TRANS GAL4-LXRb reporter, mRNA
Outline: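 Multiplexed reporter assay, HepG2, 24 h dosing. Fluorescence of labelled RT-PCR products after capillary electrophoresis gives transcript level; positive fitting direction relative to DMSO.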

[5] = molecular target: Hepatocyte nuclear factor 4-alpha (Homo sapiens) (UniProt P41235); assay: ATG_HNF4a_TRANS: Attagene TRANS-FACTORIAL HepG2 Assay for human Hepatocyte Nuclear Factor 4 alpha (HNF4a) (AID 2282982; active = hit-call score of the fitted dose curve at least 0.9, where 1 is the maximum); conditions: HepG2 HNF4a transactivation reporter, mRNA readout
Outline: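 Endpoint reflects transcriptional activation of a GAL4-UAS reporter by an HNF4a-GAL4 chimera in transfected HepG2 cells, 24 h post-dosing. Fluorescence from RT-PCR products separated by capillary electrophoresis; DMSO baseline.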

[6] = ATG_M_06_TRANS: Attagene TRANS-FACTORIAL HepG2 Assay for M06 Transcription Factor (Internal Marker) (AID 2282983; active = hit-call score of the fitted dose curve at least 0.9, where 1 is the maximum); conditions: HepG2 Attagene TRANS M06 internal marker reporter
Outline: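 In this multiplexed HepG2 system, compounds are incubated 24 h with cells carrying GAL4-UAS reporter units. Reporter RNA is amplified and resolved by capillary electrophoresis, and induction is scored against DMSO.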

[7] = ATG_M_32_TRANS: Attagene TRANS-FACTORIAL HepG2 Assay for M32 Transcription Factor (Internal Marker) (AID 2282984; active = hit-call score of the fitted dose curve at least 0.9, where 1 is the maximum;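 also: transcript level of a background control reporter unit measured by RT-PCR and capillary electrophoresis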); conditions: HepG2 Attagene TRANS M32 internal marker reporter
Outline: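 Internal-marker readout from a multiplexed transcription reporter panel. HepG2 cells were transfected with GAL4-UAS reporter units, treated 24 hours, and reporter transcript levels determined by fluorescence after RT-PCR and capillary separation.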

[8] = molecular target: Nuclear receptor subfamily 4 group A member 2 (Homo sapiens) (UniProt P43354); assay: ATG_NURR1_TRANS: Attagene TRANS-FACTORIAL HepG2 Assay for human Nuclear Receptor Related Protein 1 (NURR1) (AID 2282985; active = hit-call score of the fitted dose curve at least 0.9, where 1 is the maximum); conditions: HepG2 Attagene TRANS reporter, mRNA readout
Outline: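 Endpoint: reporter mRNA increase relative to DMSO. HepG2 cells transfected with reporter units, treated 24 h; RNA processed by RT-PCR, labelling, HpaI digestion and capillary electrophoresis.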

[9] = molecular target: Transcriptional activator Myb (Homo sapiens) (UniProt P10242); assay: ATG_Myb_CIS: Attagene CIS-FACTORIAL HepG2 Assay for human Myeloblastosis (Myb) Proto-Oncogene Transcription Factor (AID 2282986); conditions: HepG2 Attagene CIS-FACTORIAL Myb reporter transcription; actives raise or lower the signal
Outline: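 Multiplexed cis-reporter system in HepG2: transient transfection, 24 h treatment, mRNA readout by RT-PCR and capillary electrophoresis. Both increases and decreases are scored versus DMSO negative control.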

[10] = molecular target: Nuclear respiratory factor 1 (Homo sapiens) (UniProt Q16656); assay: ATG_NRF1_CIS: Attagene CIS-FACTORIAL HepG2 Assay for human Nuclear Respiratory Factor 1 (NRF1) Orphan Gene (AID 2282987); conditions: HepG2 NRF1 cis-element reporter, Attagene multiplex; actives raise or lower the signal
Outline: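 Endogenous factor activity was captured via cis-element-driven reporter transcripts in HepG2 cells. Following 24 h chemical treatment, transcripts were quantified by RT-PCR and capillary electrophoresis.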

[11] = ATG_NFI_CIS: Attagene CIS-FACTORIAL HepG2 Assay for human Nuclear Factor I (NFI) (AID 2282989); conditions: HepG2 cis-regulatory reporter, NFI response element transcription; actives raise or lower the signal
Outline: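 Reporter transcripts were measured by RT-PCR with fluorescent primer extension and capillary electrophoresis 24 h post-treatment. HepG2 cells carried transiently transfected cis-regulated reporter constructs reporting endogenous factor activity; gain or loss fitted against DMSO baseline.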

[12] = molecular target: Myc proto-oncogene protein (Homo sapiens) (UniProt P01106); assay: ATG_Myc_CIS: Attagene CIS-FACTORIAL HepG2 Assay for human Myelocytomatosis (Myc) Proto-Oncogene Transcription Factor (AID 2282990); conditions: HepG2, Attagene cis-reporter transcription factor activity; actives raise or lower the signal
Outline: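 Read-out: fluorescent reporter mRNA fragments resolved by capillary electrophoresis after RT-PCR. Human HepG2 liver cells carried transfected cis-element reporter units and were dosed for 24 h. Gain or loss of signal fitted relative to DMSO baseline.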

[13] = ATG_NRF2_ARE_CIS: Attagene CIS-FACTORIAL HepG2 Assay for human Nuclear Factor Erythroid 2 Related Factor 2 (NFR2) response to Antioxidant Response Elements (ARE) (AID 2282992); conditions: HepG2 Attagene ARE/NRF2 reporter, transcription factor activity; actives raise or lower the signal;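 as to AC50: reporter mRNA level measured by RT-PCR and capillary electrophoresis fluorescence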
Outline: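 Endogenous transcription factor activity in human liver HepG2 cells is tracked via a cis-element-driven reporter within a multiplexed set. mRNA induction is read by RT-PCR and capillary electrophoresis after 24 h, with DMSO as baseline.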

[14] = ATG_Oct_MLP_CIS: Attagene CIS-FACTORIAL HepG2 Assay for human Octamer-Binding Transcription Factor (Oct) (AID 2282993); conditions: HepG2 Attagene cis-factorial Oct reporter, mRNA; actives raise or lower the signal
Outline: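 Readout is reporter transcript level from RT-PCR with fluorescent primer extension and capillary electrophoresis, fitted in both directions against DMSO. Transfected HepG2 reporter units report endogenous factor activity after 24 h dosing.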

[15] = molecular target: Cellular tumor antigen p53 (Homo sapiens) (UniProt P04637); assay: ATG_p53_CIS: Attagene CIS-FACTORIAL HepG2 Assay for human p53 Transcription Factor (AID 2282994); conditions: HepG2 p53 cis-element reporter, Attagene mRNA; actives raise or lower the signal
Outline: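 Steps: transfect HepG2 with multiplexed cis reporter constructs; dose chemicals 24 h; extract RNA, reverse-transcribe, PCR-amplify reporter sequences; FAM-label, HpaI-digest, resolve fragments by CE. Activity fitted both directions relative to DMSO.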

[16] = ATG_NF_kB_CIS: Attagene CIS-FACTORIAL HepG2 Assay for human Nuclear Factor Kappa B (NF-kB) (AID 2282991); conditions: HepG2 Attagene cis-factorial NF-kB reporter mRNA; actives raise or lower the signal
Outline: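 After 24 h compound incubation, transfected HepG2 cells yield total RNA; reporter cDNA is PCR-amplified, end-labelled with 6-FAM, HpaI-digested and analysed on a genetic analyser. Endogenous factor activity, DMSO-referenced bidirectional fit.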

[17] = BSK_3C_TissueFactor: BioMAP Diversity Plus: 3C Assay for Tissue Factor Biomarker Activity (AID 2282997); conditions: BioMAP 3C HUVEC, tissue factor biomarker readout; actives raise or lower the signal
Outline: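 Readout: Tissue Factor ELISA. Cells: human primary umbilical vein endothelium. Time: 24 h after dosing. Analysis: bidirectional fit, DMSO baseline.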

[18] = BSK_3C_uPAR: BioMAP Diversity Plus: 3C Assay for Urokinase-type plasminogen activator receptor (uPAR) Biomarker Activity (AID 2282998); conditions: BioMAP 3C HUVEC, uPAR biomarker ELISA; actives raise or lower the signal
Outline: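 Cell-surface uPAR on HUVEC (3C system) read by ELISA at 24 h post-treatment, with DMSO as baseline and fitting in both directions. Parallel cultures stained with SRB to flag overt cytotoxicity.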

[19] = BSK_3C_VCAM1: BioMAP Diversity Plus: 3C Assay for Vascular cell adhesion molecule 1 (VCAM1) Biomarker Activity (AID 2282999); conditions: BioMAP 3C HUVEC, VCAM1 ELISA, cytokine-stimulated; actives raise or lower the signal
Outline: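 HUVEC primary cells, 24 h compound exposure; VCAM-1 by ELISA; gain/loss of signal fitted bidirectionally vs DMSO baseline.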

[20] = BSK_4H_Eotaxin3: BioMAP Diversity Plus: 4H Assay for Eotaxin 3 Biomarker Activity (AID 2283000); conditions: primary human endothelial cells (HUVEC); actives raise or lower the signal
Outline: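 HUVEC, 24 h post-dose, ELISA for Eotaxin-3/CCL26. Gain or loss of signal fitted bidirectionally vs DMSO baseline.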

Measured: AC50

Sequence of Cellular tumor antigen p53 (Homo sapiens) (P04637 whole entry, looked up, the tested form may be a part): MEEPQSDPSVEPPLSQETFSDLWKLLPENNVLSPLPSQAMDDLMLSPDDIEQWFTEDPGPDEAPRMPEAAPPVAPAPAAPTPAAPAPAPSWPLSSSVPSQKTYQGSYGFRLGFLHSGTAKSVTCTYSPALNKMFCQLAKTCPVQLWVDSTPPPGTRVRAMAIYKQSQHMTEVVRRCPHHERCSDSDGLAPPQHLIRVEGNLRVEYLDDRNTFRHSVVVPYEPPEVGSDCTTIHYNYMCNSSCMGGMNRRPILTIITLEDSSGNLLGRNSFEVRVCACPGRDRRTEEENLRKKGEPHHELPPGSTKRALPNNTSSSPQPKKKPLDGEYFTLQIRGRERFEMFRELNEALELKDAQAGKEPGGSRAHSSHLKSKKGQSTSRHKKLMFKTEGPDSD
Sequence of Myc proto-oncogene protein (Homo sapiens) (P01106 whole entry, looked up, the tested form may be a part): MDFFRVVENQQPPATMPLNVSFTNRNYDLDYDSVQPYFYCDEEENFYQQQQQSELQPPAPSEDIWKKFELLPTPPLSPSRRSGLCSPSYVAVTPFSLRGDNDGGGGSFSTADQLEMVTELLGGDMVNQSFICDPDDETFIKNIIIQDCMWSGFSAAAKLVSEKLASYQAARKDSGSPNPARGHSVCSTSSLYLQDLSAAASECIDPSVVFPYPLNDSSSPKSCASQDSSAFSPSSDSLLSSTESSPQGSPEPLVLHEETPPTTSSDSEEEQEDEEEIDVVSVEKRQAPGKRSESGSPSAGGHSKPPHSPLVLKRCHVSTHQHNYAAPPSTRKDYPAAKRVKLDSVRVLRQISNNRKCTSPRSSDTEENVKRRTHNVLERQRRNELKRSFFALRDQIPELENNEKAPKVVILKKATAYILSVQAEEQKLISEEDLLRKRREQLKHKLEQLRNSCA
Sequence of Oxysterols receptor LXR-alpha (Homo sapiens) (Q13133 whole entry, looked up, the tested form may be a part): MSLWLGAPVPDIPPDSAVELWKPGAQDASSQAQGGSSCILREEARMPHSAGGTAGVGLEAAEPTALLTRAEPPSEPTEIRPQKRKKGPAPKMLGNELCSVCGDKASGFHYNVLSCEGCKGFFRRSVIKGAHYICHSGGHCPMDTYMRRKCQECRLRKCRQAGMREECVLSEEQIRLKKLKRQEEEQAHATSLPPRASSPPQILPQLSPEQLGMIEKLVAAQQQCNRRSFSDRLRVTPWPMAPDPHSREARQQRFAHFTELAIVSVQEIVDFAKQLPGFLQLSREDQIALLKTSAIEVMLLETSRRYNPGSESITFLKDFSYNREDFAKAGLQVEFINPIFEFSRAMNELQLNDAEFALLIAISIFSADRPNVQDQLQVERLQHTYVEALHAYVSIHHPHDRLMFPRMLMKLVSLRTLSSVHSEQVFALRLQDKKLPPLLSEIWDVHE
Sequence of Nuclear respiratory factor 1 (Homo sapiens) (Q16656 whole entry, looked up): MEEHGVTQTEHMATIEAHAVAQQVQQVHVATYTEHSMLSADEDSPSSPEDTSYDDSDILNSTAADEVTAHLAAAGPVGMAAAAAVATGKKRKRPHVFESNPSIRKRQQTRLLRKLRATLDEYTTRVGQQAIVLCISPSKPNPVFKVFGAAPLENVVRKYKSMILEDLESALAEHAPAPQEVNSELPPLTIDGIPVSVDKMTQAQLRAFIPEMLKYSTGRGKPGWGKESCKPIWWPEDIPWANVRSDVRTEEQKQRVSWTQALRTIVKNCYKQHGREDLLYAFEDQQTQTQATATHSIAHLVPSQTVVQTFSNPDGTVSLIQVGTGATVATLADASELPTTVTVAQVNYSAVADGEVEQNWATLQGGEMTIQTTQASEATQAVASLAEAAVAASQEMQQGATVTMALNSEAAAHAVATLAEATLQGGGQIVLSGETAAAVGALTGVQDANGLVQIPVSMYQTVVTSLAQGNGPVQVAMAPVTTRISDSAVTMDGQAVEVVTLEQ
Sequence of Bile acid receptor (Homo sapiens) (Q96RI1 whole entry, looked up, the tested form may be a part): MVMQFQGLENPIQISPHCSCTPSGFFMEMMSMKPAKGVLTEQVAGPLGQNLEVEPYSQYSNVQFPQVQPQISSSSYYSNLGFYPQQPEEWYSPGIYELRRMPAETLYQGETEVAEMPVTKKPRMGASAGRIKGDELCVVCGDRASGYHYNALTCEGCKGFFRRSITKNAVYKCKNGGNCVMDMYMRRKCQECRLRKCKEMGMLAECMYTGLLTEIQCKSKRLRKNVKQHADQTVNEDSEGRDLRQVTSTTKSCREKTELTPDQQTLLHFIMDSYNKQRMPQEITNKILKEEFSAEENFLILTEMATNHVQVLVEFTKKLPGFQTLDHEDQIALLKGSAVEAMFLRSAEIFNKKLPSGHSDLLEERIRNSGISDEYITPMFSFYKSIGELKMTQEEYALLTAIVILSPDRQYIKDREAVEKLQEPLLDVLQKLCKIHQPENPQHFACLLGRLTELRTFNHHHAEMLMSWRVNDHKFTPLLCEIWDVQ
Sequence of Nuclear receptor subfamily 4 group A member 2 (Homo sapiens) (P43354 whole entry, looked up): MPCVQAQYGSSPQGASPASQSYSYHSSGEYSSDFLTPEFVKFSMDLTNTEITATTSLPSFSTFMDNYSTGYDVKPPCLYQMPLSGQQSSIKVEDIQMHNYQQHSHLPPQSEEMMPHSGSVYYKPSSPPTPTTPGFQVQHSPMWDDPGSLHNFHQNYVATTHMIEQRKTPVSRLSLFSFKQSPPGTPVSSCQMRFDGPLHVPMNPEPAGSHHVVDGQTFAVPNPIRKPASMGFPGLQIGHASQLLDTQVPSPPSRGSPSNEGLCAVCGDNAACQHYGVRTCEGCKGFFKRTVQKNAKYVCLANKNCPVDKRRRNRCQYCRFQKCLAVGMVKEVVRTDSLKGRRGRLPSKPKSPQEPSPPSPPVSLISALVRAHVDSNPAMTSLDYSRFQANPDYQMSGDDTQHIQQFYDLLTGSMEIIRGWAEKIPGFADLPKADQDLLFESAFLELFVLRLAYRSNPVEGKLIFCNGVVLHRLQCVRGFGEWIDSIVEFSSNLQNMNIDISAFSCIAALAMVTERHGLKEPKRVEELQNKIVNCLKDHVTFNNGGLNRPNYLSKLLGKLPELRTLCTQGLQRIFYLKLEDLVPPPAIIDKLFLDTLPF
Sequence of Transcriptional activator Myb (Homo sapiens) (P10242 whole entry, looked up): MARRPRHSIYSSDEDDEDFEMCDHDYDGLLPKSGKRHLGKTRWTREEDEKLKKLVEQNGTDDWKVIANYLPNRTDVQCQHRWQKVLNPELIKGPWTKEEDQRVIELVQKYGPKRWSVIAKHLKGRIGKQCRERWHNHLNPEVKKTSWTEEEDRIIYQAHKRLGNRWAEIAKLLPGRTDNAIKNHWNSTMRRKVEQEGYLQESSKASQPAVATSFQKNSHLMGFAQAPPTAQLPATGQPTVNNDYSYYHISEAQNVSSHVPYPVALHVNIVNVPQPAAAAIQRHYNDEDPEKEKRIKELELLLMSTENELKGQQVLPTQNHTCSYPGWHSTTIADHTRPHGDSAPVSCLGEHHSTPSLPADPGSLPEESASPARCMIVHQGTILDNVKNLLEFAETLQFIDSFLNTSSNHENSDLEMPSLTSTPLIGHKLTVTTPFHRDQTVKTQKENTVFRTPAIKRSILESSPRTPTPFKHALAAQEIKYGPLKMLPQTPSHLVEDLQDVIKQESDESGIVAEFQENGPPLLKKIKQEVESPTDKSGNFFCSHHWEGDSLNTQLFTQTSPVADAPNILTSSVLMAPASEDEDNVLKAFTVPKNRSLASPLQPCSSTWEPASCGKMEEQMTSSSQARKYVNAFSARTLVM
Sequence of Oxysterols receptor LXR-beta (Homo sapiens) (P55055 whole entry, looked up, the tested form may be a part): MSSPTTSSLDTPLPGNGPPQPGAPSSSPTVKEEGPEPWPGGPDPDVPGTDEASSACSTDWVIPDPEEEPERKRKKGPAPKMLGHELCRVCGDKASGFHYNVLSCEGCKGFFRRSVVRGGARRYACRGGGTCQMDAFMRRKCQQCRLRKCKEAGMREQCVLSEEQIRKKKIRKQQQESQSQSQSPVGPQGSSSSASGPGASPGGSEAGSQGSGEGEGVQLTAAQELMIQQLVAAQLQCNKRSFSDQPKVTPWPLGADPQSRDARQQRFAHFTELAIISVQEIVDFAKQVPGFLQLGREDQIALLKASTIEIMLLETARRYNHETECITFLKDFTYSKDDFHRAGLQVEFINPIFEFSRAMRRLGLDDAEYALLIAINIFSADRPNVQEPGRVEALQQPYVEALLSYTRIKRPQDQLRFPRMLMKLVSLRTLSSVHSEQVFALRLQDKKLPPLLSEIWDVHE
Sequence of Hepatocyte nuclear factor 4-alpha (Homo sapiens) (P41235 whole entry, looked up, the tested form may be a part): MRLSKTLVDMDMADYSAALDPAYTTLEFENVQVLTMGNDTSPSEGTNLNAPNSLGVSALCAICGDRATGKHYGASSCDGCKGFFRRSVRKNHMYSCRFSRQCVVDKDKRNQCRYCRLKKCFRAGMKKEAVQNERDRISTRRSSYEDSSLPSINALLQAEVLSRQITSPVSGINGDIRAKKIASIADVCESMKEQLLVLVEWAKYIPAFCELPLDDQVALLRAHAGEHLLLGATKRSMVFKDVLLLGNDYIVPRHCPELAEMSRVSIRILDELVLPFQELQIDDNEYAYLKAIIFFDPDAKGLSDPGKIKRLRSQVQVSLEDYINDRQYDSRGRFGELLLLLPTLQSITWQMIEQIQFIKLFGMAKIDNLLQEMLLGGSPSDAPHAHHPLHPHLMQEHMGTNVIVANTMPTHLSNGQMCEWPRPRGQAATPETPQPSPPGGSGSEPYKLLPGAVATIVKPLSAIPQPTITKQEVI

CCC(=O)/C=C/C1C(C)=CCCC1(C)C (stereo not given)
active: [13] 40.4 µM
not listed: [16] | [17] | [18] | [19] | [20]
inactive: all other assays above

CC(C)=CCC[C@H](C)CC=O
not listed: [5] | [7] | [11] | [16] | [17] | [18] | [19] | [20]
inactive: all other assays above

CC(=O)O[C@]1(C(C)=O)CC[C@H]2[C@@H]3C[C@H](C)C4=CC(=O)CC[C@]4(C)[C@H]3CC[C@@]21C
active: [1] 354 nM | [8] 16.8 µM | [16] 20 µM | [13] 65.1 µM | [15] 34.9 µM
not listed: [5] | [7]
inactive: all other assays above

BrC1CCC(Br)C(Br)CCC(Br)C(Br)CCC1Br (stereo not given)
active: [10] 110 µM | [11] 46 µM | [13] 23.1 µM | [14] 58.6 µM | [18] 3.22 µM | [19] 4.6 µM | [20] 3.25 µM
not listed: [4] | [5] | [7]
inactive: all other assays above

CN(C)CCOCCN(C)C
not listed: [3] | [5] | [6] | [8] | [17] | [18] | [19] | [20]
inactive: all other assays above

COc1c(Cl)c(Cl)c(Cl)c(Cl)c1Cl
inactive: [1] | [2] | [5] | [6] | [9] | [10] | [11] | [12] | [16] | [13] | [14]

CC(CCO)CCc1ccccc1 (stereo not given)
not listed: [4] | [5] | [7] | [11] | [17] | [18] | [19] | [20]
inactive: all other assays above

CCC(O)CO (stereo not given)
inactive: [1] | [2] | [3] | [5] | [7] | [10] | [12] | [16] | [13] | [14] | [15]

CCCCC/C=C/C=C/C=O
active: [13] 40.6 µM | [17] 29.5 µM | [18] 31.5 µM | [19] 29.3 µM | [20] 29.9 µM
not listed: [3] | [4] | [5]
inactive: all other assays above

Source: PubChem BioAssay (EPA / NIEHS)
